RGS4 inhibitor: Inhibitors of Regulator of G Protein Signaling (RGS) 4: qHTS; Transcreener GDP fluorescence polarization, RGS4-accelerated GTP hydrolysis; actives 0.039% (n = 390,000); Potency, µM (series often up to 114 µM), for the others: at the top dose activity change, negative = inhibition, actives largely listed as inhibitors; also: % is scaled to controls: 0 for no effect and ±100 for the full control effect; nearly all actives have a fitted effect of over 75% in size
Target sequence (P49798 whole entry, looked up): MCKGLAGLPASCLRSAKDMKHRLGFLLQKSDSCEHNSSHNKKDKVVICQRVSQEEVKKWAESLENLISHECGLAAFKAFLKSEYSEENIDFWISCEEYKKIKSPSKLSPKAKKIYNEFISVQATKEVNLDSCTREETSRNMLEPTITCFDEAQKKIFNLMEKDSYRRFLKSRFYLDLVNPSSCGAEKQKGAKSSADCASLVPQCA
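MLSMR compounds (23 nl, pin-transferred) preincubated 10 min at room temperature with a 500nM (2x) first reagent, then RGS4 at 900nM (2x) plus Transcreener GDP mix added; fluorescence polarization (620/688 nm) read before and after 90 min at 30 °C.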
Chronic BCR inh: qHTS Assay to Find Inhibitors of Chronic Active B-Cell Receptor Signaling; actives 0.05% (n = 340,000); Potency, µM (top dose mostly 46.1 µM), without a hit: at the highest dose activity change, negative = inhibition, most hits filed as inhibitors; AID 493014, 2011; ABC-DLBCL IkBa-CBG/CBR reporter, luminescence ratio, 4 h; active = well fitted inhibition curve with a large enough effect in the signal ratio, with a control signal flat, not every such curve was filed as active; inconclusive = small, poorly fitted or top-dose-only effect, or effect the other way, or a change in a side signal; the % refers to the signal ratio;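 also: plate controls were basal doxycycline-induced cells for no effect and cells given 10 µM MG132 for full effect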
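Cell line TMD8 (human ABC DLBCL), stably expressing tet-inducible CBG68-IkBa fusion and CBR; IMDM/0.5% FBS; cpd up to 46 uM; dox induction, 4 h, 37C/5% CO2; dual luminescence; green/red ratio; MG132 control.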
Tb PGK inh: qHTS Assay to Find Inhibitors of Phosphoglycerate Kinase | Potency, µM (series often up to 57.5 µM), without a hit: top-dose activity change, negative = inhibition, actives largely listed as inhibitors | Phosphoglycerate kinase, glycosomal (Trypanosoma brucei brucei), P07378 | PGK/GAPDH coupled, Kinase-Glo luminescence, 60 min | AID 602233, 2012 | actives 0.043% (n = 380,000); also: % is scaled to controls: 0 for no effect and ±100 for the full control effect; nearly all actives have a fitted effect of over 60% in size
Target sequence (P07378 whole entry, looked up): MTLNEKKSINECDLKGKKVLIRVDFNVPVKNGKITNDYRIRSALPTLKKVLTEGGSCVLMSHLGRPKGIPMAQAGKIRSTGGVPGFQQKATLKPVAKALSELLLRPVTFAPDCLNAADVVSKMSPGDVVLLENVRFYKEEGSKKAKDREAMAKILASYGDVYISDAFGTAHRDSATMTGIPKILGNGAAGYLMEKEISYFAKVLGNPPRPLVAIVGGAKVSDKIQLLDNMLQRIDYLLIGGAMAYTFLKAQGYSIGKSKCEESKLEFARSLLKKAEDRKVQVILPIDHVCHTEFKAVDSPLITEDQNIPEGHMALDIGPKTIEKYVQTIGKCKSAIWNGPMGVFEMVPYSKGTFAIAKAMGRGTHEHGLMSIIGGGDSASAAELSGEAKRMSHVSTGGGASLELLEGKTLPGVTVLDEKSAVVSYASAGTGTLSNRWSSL
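Luminescent ATP detection (Kinase-Glo Plus) follows a 60-minute room-temperature incubation, with wells lacking PGK as controls. Buffer: 100 mM TEA (pH 7.6), 5 mM MgCl2, 0.01% Tween-20. Coupling enzyme GAPDH (100 nM final) supplies unstable 1,3-BPG in-well.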
USP2a block: qHTS Assay for Inhibitors of Ubiquitin-specific Protease USP2a Using CHOP2 as the Reporter; USP2 core, Ub-CHOP2 coupled fluorogenic reporter, 485/531; Potency, µM (titrated, usually from 38.3 µM), inactives show top-dose activity change, negative = inhibition, actives largely listed as inhibitors; actives 0.01% (n = 330,000); AID 463254, 2010;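 also: plate controls were DMSO wells for no effect and full inhibition by NEM control for full effect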
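USP2 core (10nM final) preincubated 30min RT with compound in 20mM Tris-HCl pH 8.0, 2mM CaCl2, 2mM beta-mercaptoethanol, 0.05% CHAPS; 25nM Ub-CHOP2 plus 25nM reporter substrate added, fluorescence (Ex485/Em531) read after 60min.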
Tb PFK inh-1: qHTS Assay to Find Inhibitors of T. brucei phosphofructokinase; ATP-dependent 6-phosphofructokinase (Trypanosoma brucei brucei), O15648; T. brucei PFK, ADP-Glo luminescence; Potency, µM (top dose mostly 57.5 µM), for inactives: at the top dose activity, negative = inhibition, hits mostly inhibitors; actives 0.17% (n = 330,000); AID 485367, 2010;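 also: 0% = uninhibited 1x PFK enzyme wells and -100% = no-enzyme wells; nearly all actives have a fitted effect of over 60% in size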
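Compounds were pin-transferred as a titration series up to 57 uM into substrate buffer (0.5 mM F6P, 0.1 mM ATP, pH 8.0), then 1.25 nM PFK was added and reactions ran 45 min before ADP-Glo detection.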
Tb PFK KinaseGlo: Tb PFK orthogonal confirmatory assay using ATP depletion (Kinase-Glo Plus) as an alternative measure of Tb PFK activity: Hit Validation | Tb PFK enzyme, ATP depletion, Kinase-Glo Plus luminescence | actives 47% (n = 1,100) | Potency, µM (series often up to 57.5 µM), for inactives: at the top dose inhibition | AID 504636, 2011 | shares compounds with Tb PFK inh-1; calls by dose curve; also: nearly all actives have a fitted effect of over 60% in size
Tb PFK inh-2: Inhibitors of T. brucei phosphofructokinase: Hit Validation | shares compounds with Tb PFK inh-1 | purified T. brucei PFK, ADP-Glo luminescence, 45 min | Potency, µM (series often up to 57.5 µM), without a hit: at the top dose activity change, negative = inhibition, actives largely listed as inhibitors | actives 41% (n = 1,100) | AID 504637, 2011;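 also: plate controls were full PFK enzyme control for no effect and no enzyme control for full effect; nearly all actives have a fitted effect of over 60% in size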
Numbers without * were called inactive; i = inactive; ? = inconclusive; . = no result given; [ ] = dose if it differs, or a comment. A selection: hits, their analogues and other compounds. The true share with any hit is near 0.25%. Unless noted, calls follow the shape of the dose curve; as a rule, active = well fitted curve in the direction sought with a large enough effect; inconclusive = small, poorly fitted or top-dose-only effect, or another doubt; inactive = no such curve, though single readings can be large; an effect the other way counts as inactive or inconclusive. Potency is read from the fitted curve at half-maximal effect.

SMILES	RGS4 inhibitor	Chronic BCR inh	Tb PGK inh	USP2a block	Tb PFK inh-1	Tb PFK KinaseGlo	Tb PFK inh-2
Cc1cc(/C=C2\C(=O)NC(=O)N(c3ccc(F)cc3)C2=O)c(C)n1-c1cccc(C(=O)O)c1	-16%	14%	11%	2%	28%	.	.
COc1cccc(CCn2c(N)cc(=O)[nH]c2=S)c1OC	-1%	.	.	.	.	.	.
Cc1[nH]nc2c1C(c1ccc(-c3ccc(Cl)cc3)o1)C(C#N)=C(N)O2 (stereo not drawn)	-30%	?	-3%	1%	-13%	.	.
O=c1cc(-c2ccc(O)c(O)c2)oc2cc(O)cc(O)c12	15%	?	?	5%	?	-27%	?
COc1cc(-c2cc(=O)c3c(O)c(OC)c(OC)c(O)c3o2)ccc1O	-1%	-2%	-15%	0%	?	6µM*	9.5µM*
Cc1ccnc(NS(=O)(=O)c2ccc(NC(=O)Cc3ccc(F)cc3)cc2)n1	2%	-4%	-2%	7%	-26%	.	.
Cc1ccc(Cl)c(OCC(=O)Nc2ccc(S(=O)(=O)NC3=NCCCCC3)cc2)c1	-6%	-1%	5%	-2%	-2%	.	.
N=c1ccn(Cc2cccc(Cl)c2)cc1	28%	-2%	2%	0%	7.6µM*	?	19µM*
S=C(NCC1CCCO1)Nc1ccc(Cl)c(Cl)c1 (stereo not drawn)	?	?	.	1%	-12%	.	.
O=C1Nc2ccccc2N(O)N1c1ccc(Cl)c(Cl)c1	-3%	?	-8%	2%	11µM*	?	-15%
O=C(NCc1ccc(F)cc1)C(=O)NCC1CCCN1S(=O)(=O)c1ccccc1 (stereo not drawn)	20%	?	-6%	-1%	?	24µM*	?
O=C(NNc1ccc([N+](=O)[O-])cc1)Nc1ccccc1	?	1%	-10%	-2%	?	19µM*	?
O=C(Cc1ccc(Cl)c(Cl)c1)Nc1cccnc1	-31%	-13%	i	0%	15µM*	3.8µM*	12µM*
O=C(O)c1cc(O)c2c(c1)[C@H]([C@H]1c3cc(C(=O)O)cc(O)c3C(=O)c3c(O[C@@H]4O[C@H](CO)[C@@H](O)[C@H](O)[C@H]4O)cccc31)c1cccc(OC3O[C@H](CO)[C@@H](O)[C@H](O)[C@H]3O)c1C2=O (stereo partly drawn)	-55%	5%	?	?	?	?	4.8µM*
C=C1CCN(C(C)C(=O)OCc2cccc(C)c2)S(=O)(=O)c2ccccc21 (stereo not drawn)	10%	.	.	.	.	.	.
CC(C)N(CCc1ccncc1)C(=O)Nc1ccc(Cl)c(Cl)c1	-7%	-2%	0%	4%	?	9%	-7%
Cc1cc(C)cc(N2C(=O)NC(=O)/C(=C\C=C\c3ccco3)C2=O)c1	?	?	-5%	3%	?	11µM*	21µM*
O=C(Cc1ccc(Cl)c(Cl)c1)OCC(=O)c1ccc[nH]1	-39%	2%	-8%	3%	?	9.5µM*	19µM*
O=C(O)Cc1sc(-c2ccccc2Cl)nc1-c1ccccc1	4%	?	-7%	-1%	?	0%	12%
Cc1cc(SCC(=O)NC(=O)NCc2ccco2)nc2c(C)cccc12	-26%	-8%	i	-4%	?	?	?
COc1ccc(-c2ccc(C)cc2)cc1C1C2C=CCC(C)C2C(=O)N1Cc1ccccc1 (stereo not drawn)	5%	.	.	.	.	.	.
CCN(CC)S(=O)(=O)c1cc([N+](=O)[O-])ccc1NNC(=O)Nc1ccc(Cl)c(Cl)c1	-30%	?	-3%	-12%	?	15%	-6%
Cc1c(C(=O)N(C)c2cccc(C(F)(F)F)c2)sc2nc3n(c(=O)c12)CCCCC3	-27%	.	-4%	.	.	.	.
CC(C)N(CCC(=O)c1ccc2ccccc2c1)Cc1ccccc1	0.67µM*	?	5%	3%	?	30µM*	?
O=C(O)C1OC(Oc2cc3oc(-c4ccccc4)cc(=O)c3c(O)c2O)C(O)C(O)C1O (stereo not drawn)	-32%	?	-1%	0%	6.7µM*	?	9.5µM*
SMILES	RGS4 inhibitor	Chronic BCR inh	Tb PGK inh	USP2a block	Tb PFK inh-1	Tb PFK KinaseGlo	Tb PFK inh-2
Cc1cccc(C(=O)OCC(=O)N2CC(C)OC(C)C2)c1C (stereo not drawn)	27%	1%	2%	3%	0%	.	.
N#Cc1cc(O)c(-n2nnc3ccccc32)cc1C#N	-12%	12%	-8%	0%	-6%	.	.
Cc1cc(NS(=O)(=O)c2ccc(NC(=O)COc3ccc(Cl)cc3)cc2)no1	15%	?	7%	-2%	5.4µM*	1.7µM*	3.8µM*
COc1ccc(Nc2cc3n(c(=O)n2)CCc2cc(OC)c(OC)cc2-3)cc1	-8%	?	0%	1%	-3%	.	.
Cc1ccc(S(=O)(=O)Nc2c(O)ccc3ccccc23)cc1	?	.	8%	.	.	.	.
CN(C)c1ccc(-c2nn3c(-c4cc(-c5ccccc5)n[nH]4)nnc3s2)cc1	-28%	.	.	.	.	.	.
Cc1c(Cl)sn(-c2ccc(Cl)cc2)c1=O	-120%	?	2%	2%	6.7µM*	3µM*	5.4µM*
COC(=O)c1ccc2c(c1)C(C)(C)C(/C=C/c1ccccc1O)=[N+]2C	?	?	-4%	-5%	13µM*	-4%	?
O=C1OC(c2cccs2)=N/C1=C\c1ccc(-c2ccccc2Cl)o1	4%	-2%	-4%	-1%	?	.	.
O=C(NCCc1ccccc1)c1ccc2nc(-c3ccco3)c(-c3ccco3)nc2c1	?	?	-8%	?	?	?	?
O=C1c2cc(CO)cc(O)c2C(=O)c2c(O[C@@H]3OC(CO)[C@@H](O)[C@@H](O)[C@@H]3O)cccc21 (stereo partly drawn)	5%	.	-4%	.	.	.	.
NN1C(=O)/C(=C2/Sc3ccccc3N2CCCS(=O)(=O)O)SC1=S	-46%	2%	?	5%	30µM*	19µM*	?
O=C(NNc1ccccc1[N+](=O)[O-])Nc1ccc(Cl)c(Cl)c1	12%	?	-10%	-1%	12µM*	?	-16%
Cc1ccc(-c2nnn3c2nc(NCCc2ccc(S(N)(=O)=O)cc2)c2ccccc23)cc1	-53%	?	-6%	1%	?	?	?
CCOC(=O)c1cnc(Nc2nc3ccccc3o2)nc1CSc1ncccn1	?	.	-1%	.	.	.	.

Assay outcomes (PubChem BioAssay)
